# In PubChem BioAssay (NCATS):
# Results filed as inconclusive are left out. Where a call stands in place of a potency, no number is given. More than one record can exist for a structure, and the calls need not agree. The source made the active and inactive calls. Unless noted, calls follow the shape of the dose curve; as a rule, active = well fitted curve in the direction sought with a large enough effect; inconclusive = small, poorly fitted or top-dose-only effect, or another doubt; inactive = no such curve, though single readings can be large; an effect the other way counts as inactive or inconclusive.
# Columns and labels:
# [1] = tested on: Zika virus NS2B-NS3 protease; assay: Primary screen GU AMC qHTS for Zika virus inhibitors (AID 1347154); also: nearly all actives have a fitted effect of over 70% in size
# Summary of the method: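 Unlinked Zika NS2B hydrophilic domain–NS3 protease complex at 25 nM in 10 mM Tris-HCl pH 8.0, 0.01% Tween 20, with an AMC peptide substrate. Fluorescence change (340/450 nm) over 15 min at room temperature, normalized to controls, fitted to 4-parameter Hill.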
# [2] = Counterscreen qHTS for small molecule stabilizers of the endoplasmic reticulum resident proteome: GLuc-NoTag assay (AID 1508627);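 also: SH-SY5Y cells given compound then 100 nM thapsigargin to empty ER calcium; series mostly up to about 76 µM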
# Summary of the method: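 SH-SY5Y cells stably expressing constitutively secreted GLuc without SERCaMP tag, exposed to compound for 19 hr, then to 100 nM thapsigargin for 4 hr at 37C. Medium luciferase was read by coelenterazine luminescence without lysis.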
# [3] = qHTS to identify inhibitors of the type 1 interferon - major histocompatibility complex class I in skeletal muscle: primary screen against the NCATS Mechanism Interrogation Plate v5.0 (MIPE) Libary (AID 1347411); also: nearly all actives have a fitted effect of over 65% in size
# Summary of the method: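 Immortalized human myoblasts (C25cl48) with HiBit knocked into endogenous HLA-B*08:01 were stimulated with 4 ng/ml IFN-beta and given compounds in 11-point 1:3 titration from 46 uM. After 24 h at 37 C, lytic HiBiT luminescence was read.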
# [4] = Primary qHTS for small molecule stabilizers of the endoplasmic reticulum resident proteome: Secreted ER Calcium Modulated Protein (SERCaMP) assay (AID 1508630)
# Summary of the method: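 GLuc-SERCaMP-expressing SH-SY5Y cells, pretreated 16 h with compound, are challenged with thapsigargin to empty ER calcium stores; after 4 h, coelenterazine is added directly to the medium and luminescence is imaged.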
# [5] = Primary qHTS for inhibitors of nuclear receptor binding SET domain protein 2 (NSD2) in an isogenic RCH-ACV NSD2 p.E1099K mutant (9B) (AID 1645876); also: nearly all actives have a fitted effect of over 70% in size; also: potency is read from the fitted curve at half-maximal effect
# [6] = Primary qHTS for inhibitors of nuclear receptor binding SET domain protein 2 (NSD2) in an RCH-ACV wild type WT cells (2C) (AID 1645877); also: nearly all actives have a fitted effect of over 70% in size; also: potency is read from the fitted curve at half-maximal effect
# [7] = biological target: Glutathione peroxidase 1 (Homo sapiens) (UniProt P07203); assay: Primary qHTS Assay for Inhibitors of Recombinant Selenoprotein Glutathione Peroxidase 1 (GPX1) (AID 1845191); also: nearly all actives have a fitted effect of over 65% in size
# Summary of the method: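 GR-coupled assay: compounds preincubated 30 min at room temperature with GPX1, then reaction started with CHP; final 10 nM GPX1, 1 mM GSH, 0.5 mM CHP, 0.5 mM NADPH, 100 nM GR, 0.01% BSA, pH 7.5 Tris buffer. NADPH fluorescence (340/450 nm) read at 0 and 15 min.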
# [8] = qHTS drug screen for cell cycle checkpoint inhibitors in PARPi-resistant BRCA-mutant ovarian cancer cell lines. (AID 1963452; calls by dose curve); conditions: PEO1/OlaR viability, CellTiter-Glo luminescence, 96 h, stronger effect = lower value
# Summary of the method: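 PEO1, PEO4 and PEO1/OlaR ovarian cancer cells, 600 per well, exposed 96 h at 37C to a dilution series. Viability read by CellTiter-Glo luminescence, normalized to DMSO and empty wells; activity summarized as Z-AUC.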
# [9] = NCATS anti-infectives library activity on HEK293 viability as a counter-qHTS vs the C. elegans viability qHTS (AID 1745854);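 also: HEK293 cells exposed to compounds for 24 hr before the viability read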
# Summary of the method: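 HEK293 cells (1,500/well) exposed 24 hr at 37C to 1:5 titrations, up to 41.7 uM final; counter-screen to a C. elegans viability qHTS. Viability by CellTiter-Glo luminescence after 10 min at room temperature; digitonin as control.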
# [10] = Confirmatory qHTS for small molecule stabilizers of the endoplasmic reticulum resident proteome: Secreted ER Calcium Modulated Protein (SERCaMP) assay (AID 1508628); also: nearly all actives have a fitted effect of over 40% in size; also: potency is read from the fitted curve at half-maximal effect
# Summary of the method: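 SH-SY5Y cells stably expressing GLuc-SERCaMP, treated 16 h with compound (primary 1.53, 7.67, 38.3 uM; confirmation 11 concentrations, up to 76.6 uM), then 100 nM thapsigargin for 4 h. Secreted Gaussia luciferase in medium read by coelenterazine luminescence.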
# [11] = biological target: Calcium and integrin-binding protein 1 (Homo sapiens) (UniProt Q99828); assay: Primary qHTS for Identification of Calcium Integrin Binding Protein 1 (CIB1) Competitor (AID 1508620)
# Summary of the method: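 Fluorescence polarization competition: GST-tagged CIB1 (1 uM final) preincubated with compound 15 min at room temperature, then FITC-labelled alphaIIb peptide (100 nM final) added. After 15 min at room temperature, polarization read at Ex 480/Em 540.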
# [12] = biological target: Cytochrome P450 3A4 (Homo sapiens) (UniProt P08684); assay: Cytochrome P450 family 3 subfamily A member 4 (CYP3A4) small molecule antagonists: luciferase qHTS assay (AID 1645841; active = well fitted curve in the direction sought with a large enough effect in the repeat runs; an effect the other way counts as inactive or inconclusive; also: nearly all actives have a fitted effect of over 45% in size)
# Summary of the method: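 P450-Glo CYP3A4 enzyme with proluciferin substrate preincubated 10 min with compound at room temperature, then NADPH regeneration 1 h. Luciferin detection reagent added for 20 min; luminescence recorded. Ketoconazole positive control.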
# [13] = biological target: Cytochrome P450 2C9 (Homo sapiens) (UniProt P11712); assay: Cytochrome P450 family 2 subfamily C member 9 (CYP2C9) small molecule antagonists: luciferase qHTS assay (AID 1645842; active = well fitted curve in the direction sought with a large enough effect in the repeat runs; an effect the other way counts as inactive or inconclusive; also: nearly all actives have a fitted effect of over 55% in size)
# Summary of the method: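 Luminescence, after 20 min with luciferin detection reagent, reflected CYP2C9 turnover during a 1 h NADPH-driven reaction at 37C. Enzyme-substrate mix contained 0.4% bovine serum albumin and was preincubated with compound 10 min at room temperature.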
# [14] = biological target: Phospholipid hydroperoxide glutathione peroxidase GPX4 (Homo sapiens) (UniProt P36969); assay: Primary qHTS Assay for Inhibitors of Recombinant Selenoprotein Glutathione Peroxidase 4 (GPX4) (AID 1845192); conditions: outcome: dose series up to 50 µM unless noted; also: nearly all actives have a fitted effect of over 65% in size
# Summary of the method: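 GR-coupled assay: recombinant GPX4 preincubated 30 min with compound at room temperature; final 200 nM GPX4, 1 mM GSH, 0.5 mM cumene hydroperoxide, 0.5 mM NADPH, 100 nM GR, 0.01% BSA, pH 7.5 Tris. NADPH fluorescence (340/450 nm) read at 0 and 15 min.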
# [15] = measured here: PEO1 parental Z-AUC
# Sequence of Glutathione peroxidase 1 (Homo sapiens) (P07203 whole entry, looked up): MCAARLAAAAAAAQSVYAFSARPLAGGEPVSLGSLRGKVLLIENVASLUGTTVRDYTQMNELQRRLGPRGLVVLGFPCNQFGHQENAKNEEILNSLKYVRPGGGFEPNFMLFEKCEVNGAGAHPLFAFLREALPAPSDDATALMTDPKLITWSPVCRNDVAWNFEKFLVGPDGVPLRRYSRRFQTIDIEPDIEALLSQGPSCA
# Sequence of Cytochrome P450 3A4 (Homo sapiens) (P08684 whole entry, looked up): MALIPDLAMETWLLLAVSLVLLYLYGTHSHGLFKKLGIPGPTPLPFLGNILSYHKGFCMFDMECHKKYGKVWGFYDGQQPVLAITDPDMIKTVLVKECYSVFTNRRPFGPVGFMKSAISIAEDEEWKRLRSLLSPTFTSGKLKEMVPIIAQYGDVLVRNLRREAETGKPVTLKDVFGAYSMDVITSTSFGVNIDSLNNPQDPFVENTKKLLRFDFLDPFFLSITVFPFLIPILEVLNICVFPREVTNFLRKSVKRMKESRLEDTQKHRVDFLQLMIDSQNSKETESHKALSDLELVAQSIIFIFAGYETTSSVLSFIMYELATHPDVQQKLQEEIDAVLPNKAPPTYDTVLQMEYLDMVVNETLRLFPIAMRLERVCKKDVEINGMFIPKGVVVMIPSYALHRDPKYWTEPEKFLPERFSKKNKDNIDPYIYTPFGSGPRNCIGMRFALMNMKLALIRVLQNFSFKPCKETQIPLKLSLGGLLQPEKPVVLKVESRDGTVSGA
# Sequence of Cytochrome P450 2C9 (Homo sapiens) (P11712 whole entry, looked up): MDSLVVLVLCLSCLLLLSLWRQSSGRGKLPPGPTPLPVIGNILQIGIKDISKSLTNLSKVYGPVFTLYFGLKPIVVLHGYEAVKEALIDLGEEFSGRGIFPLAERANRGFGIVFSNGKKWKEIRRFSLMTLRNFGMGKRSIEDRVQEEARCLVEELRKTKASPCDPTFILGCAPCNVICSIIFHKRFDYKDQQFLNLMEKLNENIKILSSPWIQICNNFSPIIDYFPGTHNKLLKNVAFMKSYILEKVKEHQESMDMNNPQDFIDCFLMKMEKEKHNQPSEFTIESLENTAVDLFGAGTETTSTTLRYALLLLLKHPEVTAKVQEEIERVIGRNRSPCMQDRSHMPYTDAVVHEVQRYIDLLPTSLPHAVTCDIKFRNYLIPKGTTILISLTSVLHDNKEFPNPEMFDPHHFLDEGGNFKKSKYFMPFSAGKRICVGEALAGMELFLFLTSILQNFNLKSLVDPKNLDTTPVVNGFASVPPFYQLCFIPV
# Sequence of Calcium and integrin-binding protein 1 (Homo sapiens) (Q99828 whole entry, looked up): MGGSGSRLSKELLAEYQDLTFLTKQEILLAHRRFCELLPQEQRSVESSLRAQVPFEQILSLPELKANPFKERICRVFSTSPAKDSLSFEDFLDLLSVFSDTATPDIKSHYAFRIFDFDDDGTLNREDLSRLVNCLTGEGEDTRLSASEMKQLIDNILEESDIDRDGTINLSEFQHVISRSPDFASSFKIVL
# Sequence of Phospholipid hydroperoxide glutathione peroxidase GPX4 (Homo sapiens) (P36969 whole entry, looked up): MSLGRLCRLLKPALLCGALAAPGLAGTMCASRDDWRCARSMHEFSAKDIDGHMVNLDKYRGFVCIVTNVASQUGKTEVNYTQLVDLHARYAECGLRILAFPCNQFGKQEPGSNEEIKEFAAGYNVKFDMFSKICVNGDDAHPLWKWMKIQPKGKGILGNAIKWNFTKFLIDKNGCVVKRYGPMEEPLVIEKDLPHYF
smiles,measurement,setting,value
c1ncc(CCCC2CCNCC2)[nH]1,Potency,[1],inactive
same,Potency,[2],inactive
COc1ccc2c(c1)CC[C@@H]1[C@@H]2CC[C@]2(C)[C@@H](NCCCCCCN3C(=O)C=CC3=O)CC[C@@H]12,Potency,[1],inactive
same,Potency,[3],inactive
same,Potency,[4],inactive
same,Potency,[5],13.2 µM (active)
same,Potency,[6],5.25 µM (active)
same,Potency,[7],inactive
same,Z-AUC,[8],0.11 (inactive)
same,Z-AUC,[8]; [15],0.00217
same,Z-AUC,[8]; measured here: PEO4 Z-AUC,0.205
CCCC[C@@H](C=O)NC(=O)[C@H](CC(C)C)NC(=O)OCc1ccccc1,Potency,[1],inactive
same,Potency,[3],inactive
same,Potency,[4],inactive
same,outcome,[9],inactive
same,Potency,[7],inactive
same,Z-AUC,[8],1.25 (inactive)
same,Z-AUC,[8]; [15],0.731
same,Z-AUC,[8]; measured here: PEO4 Z-AUC,0.856
COc1ccc(C2Sc3ccccc3N(CCN(C)C)C(=O)[C@@H]2OC(C)=O)cc1 (stereo not given in full),Potency,[1],inactive
same,Potency,[2],inactive
same,Potency,[10],31.6 µM (active) and inactive
CCCCN=C(N)NC(=N)N,outcome,[1],inactive
same,outcome,[11],inactive
same,outcome,[12],inactive
same,outcome,[13],inactive
same,Potency,[5],inactive
same,Potency,[6],inactive
same,outcome,[14],inactive [setting not given]
CN(CCc1ccc(Cl)c(Cl)c1)CC(O)COc1ccc(NS(C)(=O)=O)cc1 (stereo not given),Potency,[1],inactive
